We go through 15 molecules from PubChem BioAssay.

For part of these data: Entries with a potency or affinity are not part of this list. Active and inactive are the calls of the source.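 The calls were made as follows, unless noted: active = calcium signal ratio cut to more than 3 SD under the fully stimulated control mean yet still positive, in both repeats and the primary screen; inactive = the rest.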

Experiment [1] relates to TRPC4 beta (transient receptor potential cation channel C4), mouse. In words: TRPC4 cation channel opening, retest – cell-based, Fluo4 calcium, HEK293 TRPC4beta/mu-opioid, duplicates, 10 µM, confirmation (AID 2426;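 active = fluorescence ratio normalized to control raised more than 50% in primary screen plus both repeat runs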). Particulars: Fluo4 calcium fluorescence, at 10 µM; active compounds read high.
In experiment [2] the test system is transient receptor potential cation channel C4 beta (TRPC4), mouse. In words: TRPC4 cation channel opening, second retest – cell-based, second round, Fluo4, HEK293 TRPC4beta/mu-opioid, 1 µM, confirmation (AID 2461;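 active = primary screen active and over 50% activation in each of two duplicate runs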). Particulars: Fluo4 calcium fluorescence, at 1 µM; active compounds read high.
Experiment [3] has as its system TRPC4 (transient receptor potential cation channel C4 beta), mouse. The experiment can be described thus: potentiation of DAMGO EC20 TRPC4 response – cell-based, second round, Fluo-4, HEK293 TRPC4beta/mu-opioid, 1 µM, confirmation (AID 2554;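 active = primary screen hit whose fluorescence ratio, in both repeats, exceeds the weak agonist control mean by 3 SD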). Particulars: DAMGO EC20, Fluo-4 calcium flux, at 1 µM; active compounds read high.
For experiment [4], the system named is TRPC4 beta (transient receptor potential cation channel C4), mouse. In words: potentiation of DAMGO EC20 TRPC4 response – cell-based, Fluo-4, HEK293 TRPC4beta/mu-opioid, confirmation (AID 2555;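 active = primary screen hit whose calcium fluorescence ratio, in both repeats, exceeds the weak agonist control mean by 3 SD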). Particulars: DAMGO EC20, Fluo-4 calcium flux, at 10 µM; active compounds read high.
Experiment [5] deals with Short transient receptor potential channel 4 (Mus musculus) (UniProt Q9QUQ5). In words: blockers of DAMGO-evoked TRPC4 calcium flux – cell-based, Fluo4, HEK293 TRPC4beta/mu-opioid, confirmation (AID 2636;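 active = calcium signal cut by more than 3 SD below the full-agonist control yet still positive, in both repeats and the earlier primary screen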). Particulars: at 10 µM; active compounds read high.
Experiment [6] shares this target. The experiment can be described thus: blockers of DAMGO-evoked TRPC4 calcium flux – cell-based, second round, Fluo4, HEK293 TRPC4beta/mu-opioid, 1 µM, confirmation (AID 2637).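 As to inhibition: percent of integrated ratio relative to wells lacking test compound.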 Particulars: at 1 µM; active compounds read high.
Experiment [7] has the same target. The experiment can be described thus: calcium entry via TRPC4 opening agents – cell-based, HEK293 TRPC4/mu-opioid, Fluo-4 calcium, dose response (AID 434937;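 active = primary screen activator hit with a dose response curve and TRPC4 channel activation at any tested dose; inactive = no activation, no dose response, or not a primary hit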).
The target is the same in experiment [8]. The experiment can be described thus: potentiation of DAMGO-evoked TRPC4 calcium signal – cell-based, HEK293 TRPC4/mu-opioid, Fluo-4 calcium, EC20 DAMGO, dose response (AID 434941;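 active = earlier screen potentiator hit that boosts the TRPC4 ion channel at some dose, with a dose response; inactive = no potentiation, no dose response, or not a prior hit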;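 also: calcium entry triggered by an EC20 dose of DAMGO at the co-expressed mu-opioid receptor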).
Experiment [9] deals with Short transient receptor potential channel 6 (Mus musculus) (UniProt Q61143). In words: TRPC6 blockade by TRPC4 inhibitor hits – cell-based, HEK293, membrane potential dye, duplicate, selectivity assay for TRPC4 inhibitor project, confirmation (AID 434948;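 active = active in primary screen and both duplicates, each dropping signal beyond three positive-control SD with fluorescence still positive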). The note with it: HEK293 TRPC6, membrane potential dye fluorescence, at 10 µM, stimulated with maximal-effect acetylcholine; active compounds read high.

Experiment [10] has the same target. The experiment can be described thus: TRPC6 opening by TRPC4 activator hits – cell-based, HEK293, membrane potential dye, duplicate, selectivity assay for TRPC4 activator project, confirmation (AID 434950;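 active = membrane potential signal rise above negative control mean plus 3 SD in both duplicates, also active in the earlier TRPC4 screen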). The note with it: HEK293 TRPC6, membrane potential fluorescence, at 10 µM; activation: active compounds read high; outcome: activation.
For experiment [11] the target is unchanged. The experiment can be described thus: positive modulators of mouse TRPC6 channel – HEK293 cells, membrane potential dye, duplicate, selectivity assay for TRPC4 potentiator project, confirmation (AID 434952;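 active = compound raising the membrane signal above positive-control mean plus 3 SD in both repeats, and a primary screen hit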). The note with it: HEK293 TRPC6, membrane potential dye fluorescence, at 10 µM, maximal acetylcholine added after compound; active compounds read high.
Experiment [12] has as its target Short transient receptor potential channel 4 (Mus musculus) (UniProt Q9QUQ5). The experiment can be described thus: calcium flux activators in TRPC4/5HT1a cells, counter-screen for TRPC4 activator project, cell-based, second counter screen, HEK293 TRPC4/5HT1a, Fluo-4 (AID 434977;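 active = calcium signal rise above buffer-control mean plus 5 SD in both duplicates, and also a hit in the primary screen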). Particulars: Fluo-4 calcium flux, at 10 µM; active compounds read high.
The nature of experiment [13]: serotonin-gated TRPC4 signal block – cell-based, second counter screen, HEK293 TRPC4/5HT1a, Fluo-4, counter-screen for TRPC4 inhibitor project, confirmation (AID 434978;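 active = primary screen active whose calcium signal fell more than 3 SD beyond the full-serotonin control mean in both duplicate plates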;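 as to outcome: serotonin given first at submaximal then at maximal dose after compound preincubation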). The note with it: Fluo-4 calcium flux, at 10 µM, serotonin added to trigger calcium flux; active compounds read high.
The subject of experiment [14] is TRPC4 (mouse), co-expressed with 5HT1a in HEK293. The experiment can be described thus: enhancement of serotonin-evoked TRPC4 response – cell-based, second counter screen, HEK293 TRPC4/5HT1a, Fluo-4, counter-screen for TRPC4 potentiator project, confirmation (AID 434979;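 active = signal rise over 3 SD above mean of control wells given weak agonist, in both repeats and first screen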). Particulars: Fluo-4 calcium flux, at 10 µM, serotonin added at its EC20 dose; active compounds read high.

A short description of experiment [15]: nonspecific calcium rise without TRPC4 – cell-based, HEK293 mu-opioid receptor line, counter-screen for TRPC4 activator project, confirmation (AID 449723;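 active = hit in primary screen, with calcium signal over 5 SD above buffer well mean in both duplicates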;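 also: counter screen cells carry the mu-opioid receptor alone and lack TRPC4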). The note with it: HEK293 mu-opioid cells, Fluo-4 calcium fluorescence, at 10 µM; active compounds read high.
The nature of experiment [16]: nonspecific potentiation of DAMGO calcium response – cell-based, HEK293 mu-opioid receptor line, counter-screen for TRPC4 allosteric potentiator project, confirmation (AID 449724;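 active = calcium signal rise more than 3 SD above the low-dose agonist control mean, in both duplicate plates and the primary screen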;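 also: HEK293 cells carrying mu-opioid receptor only with no TRPC4 channel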). The note with it: HEK293 mu-opioid receptor cells, Fluo-4 calcium flux, at 10 µM, compound added before EC20 DAMGO stimulus; active compounds read high.

Short transient receptor potential channel 6 (Mus musculus), sequence (Q61143 whole entry, looked up): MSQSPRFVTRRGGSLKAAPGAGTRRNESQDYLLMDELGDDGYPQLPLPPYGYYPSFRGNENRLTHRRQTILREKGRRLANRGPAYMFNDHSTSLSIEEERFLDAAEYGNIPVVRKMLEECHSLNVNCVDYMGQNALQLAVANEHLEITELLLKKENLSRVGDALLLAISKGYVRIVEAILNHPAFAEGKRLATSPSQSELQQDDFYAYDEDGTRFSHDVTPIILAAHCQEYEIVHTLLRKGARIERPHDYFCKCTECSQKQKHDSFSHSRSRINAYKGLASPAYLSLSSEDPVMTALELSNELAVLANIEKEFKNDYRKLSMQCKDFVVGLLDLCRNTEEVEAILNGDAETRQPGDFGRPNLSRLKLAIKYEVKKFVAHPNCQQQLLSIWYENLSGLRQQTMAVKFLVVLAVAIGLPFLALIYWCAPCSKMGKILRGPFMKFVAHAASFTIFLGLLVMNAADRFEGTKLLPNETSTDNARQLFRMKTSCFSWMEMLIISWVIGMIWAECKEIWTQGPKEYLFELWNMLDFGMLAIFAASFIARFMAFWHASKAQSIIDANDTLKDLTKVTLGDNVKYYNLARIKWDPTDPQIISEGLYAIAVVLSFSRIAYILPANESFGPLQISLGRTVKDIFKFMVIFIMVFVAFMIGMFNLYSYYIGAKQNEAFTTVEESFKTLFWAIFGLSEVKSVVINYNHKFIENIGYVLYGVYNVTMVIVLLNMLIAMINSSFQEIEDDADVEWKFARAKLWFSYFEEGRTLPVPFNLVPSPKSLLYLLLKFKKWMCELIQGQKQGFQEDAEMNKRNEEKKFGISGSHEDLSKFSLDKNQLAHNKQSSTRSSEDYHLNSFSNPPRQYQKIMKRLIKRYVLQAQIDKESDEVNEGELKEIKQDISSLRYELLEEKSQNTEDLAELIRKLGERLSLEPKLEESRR
Short transient receptor potential channel 4 (Mus musculus), sequence (Q9QUQ5 whole entry, looked up): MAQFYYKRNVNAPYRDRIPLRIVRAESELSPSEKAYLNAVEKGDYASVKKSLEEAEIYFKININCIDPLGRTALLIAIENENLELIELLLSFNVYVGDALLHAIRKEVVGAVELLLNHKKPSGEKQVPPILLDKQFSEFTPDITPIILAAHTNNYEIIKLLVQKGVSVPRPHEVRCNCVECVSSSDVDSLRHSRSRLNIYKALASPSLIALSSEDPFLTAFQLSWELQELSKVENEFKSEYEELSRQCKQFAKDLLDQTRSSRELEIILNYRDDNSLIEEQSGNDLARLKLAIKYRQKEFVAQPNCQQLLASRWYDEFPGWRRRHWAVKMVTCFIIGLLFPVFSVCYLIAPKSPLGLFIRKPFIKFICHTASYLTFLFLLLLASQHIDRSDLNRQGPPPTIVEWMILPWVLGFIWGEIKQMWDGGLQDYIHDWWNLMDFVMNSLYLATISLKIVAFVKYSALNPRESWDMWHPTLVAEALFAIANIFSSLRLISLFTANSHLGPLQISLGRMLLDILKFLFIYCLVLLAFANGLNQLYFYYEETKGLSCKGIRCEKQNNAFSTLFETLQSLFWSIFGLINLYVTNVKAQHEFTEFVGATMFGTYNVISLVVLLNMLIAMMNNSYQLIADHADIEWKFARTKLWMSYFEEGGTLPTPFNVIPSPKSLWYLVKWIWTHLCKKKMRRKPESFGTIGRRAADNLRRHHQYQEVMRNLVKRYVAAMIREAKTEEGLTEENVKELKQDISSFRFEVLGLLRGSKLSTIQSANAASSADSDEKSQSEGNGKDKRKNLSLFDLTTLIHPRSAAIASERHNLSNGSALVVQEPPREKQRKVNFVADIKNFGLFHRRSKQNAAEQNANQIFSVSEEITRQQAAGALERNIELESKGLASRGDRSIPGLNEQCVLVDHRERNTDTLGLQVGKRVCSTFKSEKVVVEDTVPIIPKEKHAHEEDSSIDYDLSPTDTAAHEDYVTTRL

Take `COc1ccc(Br)cc1CNC(C)c1ccccc1` (stereo not given): the outcome in experiment [1], in experiment [2], in experiment [3], in experiment [4], in experiment [6] and in [7] was inactive. The outcome in experiment [8], in experiment [10], in experiment [11], in [12], in experiment [14] and in experiment [15] was inactive. Also, the result in [16] was inactive. The inhibition in experiment [5] is 55% (active); in [9] it was 49.5% (active); in experiment [13], 23.6% (active).

On to `Cc1cccc(CN2CCCC(C(=O)Nc3ccccc3Oc3cccnc3)C2)c1` (stereo not given), for which the outcome in experiment [1], in [2], in [3], in [4], in experiment [6] and in experiment [7] was inactive. In addition, the outcome in experiment [8], in experiment [9], in experiment [10], in experiment [11], in experiment [12] and in experiment [14] was inactive. For the same molecule, the result in experiment [15] and in experiment [16] was inactive. The inhibition is 92% (active) in experiment [5] and 35.8% (active) in experiment [13].

In the case of `COc1ccc(C(CNC(=O)c2oc3ccc(F)cc3c2C)N2CCCCC2)cc1` (stereo not given), the outcome in experiment [1], in [2], in [3], in experiment [4], in [6] and in [7] was inactive. For the same molecule, the result in experiment [8], in experiment [9], in experiment [10], in experiment [11], in experiment [12] and in experiment [13] was inactive. Also, the result in experiment [14], in experiment [15] and in [16] was inactive. In experiment [5], the inhibition was 98% (active).

`NC1=NC2=C(CCCC2)C2(CCCCC2)S1`: the result in experiment [1], in experiment [2], in [3], in [4], in [6] and in experiment [7] was inactive. Besides, the outcome in [8], in [10], in experiment [11], in experiment [12], in [14] and in [15] was inactive. Moreover, the result in [16] was inactive. Also, the inhibition is 91% (active) in experiment [5], 44.5% (active) in [9] and 14% (active) in experiment [13].

As to `Cc1cc(OCc2cc(C(=O)NCC3(C)COC3)no2)cc(C)c1Cl`, the result in experiment [1], in experiment [2], in experiment [3], in [4], in experiment [6] and in [7] was inactive. For the same molecule, the result in experiment [8], in experiment [9], in [10], in experiment [11], in [12] and in experiment [14] was inactive. Moreover, the outcome in [15] and in [16] was inactive. For the same molecule, the inhibition in experiment [5] is 66% (active); in experiment [13], 40.6% (active).

Regarding `CCOc1cccc(CNCCO)c1OCc1ccc(Cl)cc1`, the outcome in experiment [1], in experiment [2], in experiment [3], in experiment [4], in experiment [6] and in experiment [7] was inactive. For the same molecule, the result in [8], in [9], in [10], in experiment [11], in experiment [12] and in [14] was inactive. For the same molecule, the result in experiment [15] and in experiment [16] was inactive. Also, the results for the inhibition in [5] and in [13] were 92% (active) and 26.5% (active), respectively.

On to `O=C(Nc1ccccc1Oc1cccnc1)C1CCCN(Cc2ccc(F)cc2)C1` (stereo not given), for which the result in [1], in experiment [2], in [3], in experiment [4], in [7] and in [8] was inactive. For the same molecule, the molecule was classed as inactive in experiment [9], in [10], in [11], in experiment [12], in experiment [14] and in [15]. Besides, in experiment [16], the outcome was inactive. Also, the results for the inhibition in experiment [5], in [6] and in experiment [13] were 87% (active), 43% (active) and 30.2% (active), respectively.

For the molecule `CCCCC(CC)c1nnc(NC(=O)c2cccs2)s1` (stereo not given), the outcome in experiment [1], in experiment [2], in experiment [3], in [4], in experiment [6] and in experiment [7] was inactive. Moreover, the outcome in experiment [8], in experiment [9], in [10], in experiment [11], in [12] and in [14] was inactive. Further, the outcome in experiment [15] and in experiment [16] was inactive. The results for the inhibition in experiment [5] and in experiment [13] were 90% (active) and 40.9% (active), respectively.

As to `Cc1ccc(-c2[nH]c3ccccc3c2SCCN)cc1`, the result in [1], in experiment [2], in experiment [3], in experiment [4], in experiment [5] and in [6] was inactive. Also, the result in experiment [7], in experiment [8], in experiment [10], in experiment [11], in experiment [12] and in experiment [13] was inactive. The outcome in experiment [14], in experiment [15] and in experiment [16] was inactive. Besides, in experiment [9], the inhibition is 34.5% (active).

On to `CCCn1nc([N+](=O)[O-])c(C(C#N)c2nc3ccccc3o2)c(Cl)c1=O` (stereo not given), for which the outcome in experiment [1], in experiment [2], in experiment [3], in experiment [4], in experiment [6] and in experiment [7] was inactive. The result in [8], in [10], in [11], in experiment [12], in experiment [14] and in experiment [15] was inactive. Besides, the result in [16] was inactive. Moreover, the inhibition was 96% (active) in experiment [5], 28% (active) in experiment [9] and 39.9% (active) in [13].

For `CCOc1ccc(Cl)cc1/C=N/O`, the outcome in experiment [1], in experiment [2], in experiment [3], in experiment [4], in [6] and in experiment [7] was inactive. The result in experiment [8], in experiment [10], in experiment [11], in experiment [12], in experiment [14] and in experiment [15] was inactive. Further, the outcome in [16] was inactive. For the same molecule, the inhibition in [5] is 86% (active); in [9] it was 2% (active); in [13] it was 39.8% (active).

`CN1CCN(c2nc3c(c(=O)n(C)c(=O)n3C)n2CC(=O)C23CC4CC(CC(C4)C2)C3)CC1`: the outcome in experiment [1], in [2], in experiment [3], in [4], in experiment [7] and in experiment [8] was inactive. Further, the result in experiment [9], in [10], in experiment [11], in [12], in experiment [14] and in experiment [15] was inactive. Besides, the outcome in [16] was inactive. The inhibition in [5] was 92% (active); in experiment [6], 63% (active); in experiment [13], 17% (active).

As to `COc1cc2ccccc2c2c1CCCC2=O`, the result in experiment [1], in experiment [2], in experiment [3], in experiment [4], in [6] and in experiment [7] was inactive. Besides, the outcome in experiment [8], in experiment [9], in experiment [10], in experiment [11], in experiment [12] and in [14] was inactive. For the same molecule, the outcome in experiment [15] and in experiment [16] was inactive. In addition, the results for the inhibition in [5] and in [13] were 85% (active) and 26.2% (active), respectively.

As to `CC(=O)Nc1cccc(C(=O)NCC2(N3CCCCC3)CCCCC2)c1`, the outcome in experiment [1], in experiment [2], in experiment [3], in experiment [4], in [6] and in experiment [7] was inactive. Moreover, the outcome in [8], in experiment [9], in experiment [10], in experiment [11], in [12] and in [13] was inactive. Further, the result in experiment [14], in experiment [15] and in experiment [16] was inactive. Further, the inhibition in [5] was 89% (active).

On to `C=CCNc1nc(N2CCCC2)nc2ccccc12`, for which the result in experiment [1], in experiment [2], in experiment [3], in [4], in [7] and in [8] was inactive. Besides, the molecule was classed as inactive in [10], in experiment [11], in [12], in [14], in experiment [15] and in experiment [16]. For the same molecule, the inhibition in experiment [5] was 98% (active); in experiment [6] it was 74% (active); in experiment [9] it was 37.5% (active); in experiment [13], 19.9% (active).
